This is a sample that favours compounds with a hit; in the whole collection about 8% have one here.
SARS PLpro yeast = blocks SARS-CoV papain-like protease in a yeast assay. Potency, µM (series often up to 32.9 µM), for inactives: at the top dose activity, positive = growth rescue, most hits filed as activators. S. cerevisiae expressing SARS-CoV PLpro, growth rescue. 330,000 compounds, 0.19% hits; calls by dose curve; further: potency means the concentration at half of the fitted maximal effect; 0% is about no effect; nearly all actives have a fitted effect of over 55% in size
HCMV inh = inhibitors of human cytomegalovirus; HFF cells, HCMV-luciferase reporter, 72 h; active compounds read low; activity change, negative = inhibition, % at 57.5 µM; 410,000 compounds, 4.5% hits; in the data active means activity change below about -60%; inconclusive means no clear call, values can overlap the other calls; inactive means above about -39%; further: on the % scale 0 is the no-effect control and ±100 the full control effect
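Two compound doses tested in HFFs infected with HCMV-luciferase, MOI 1 PFU/cell, 72 h at 37C. Lysate luminescence read with OneGlo; data normalized against buffer-only and 10uM Salinomycin inhibitor controls.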
LASV entry inh = inhibitors of Lassa virus binding or cell entry | Lassa virus pseudotype entry inhibition, cell reporter | Potency, µM (series often up to 37.9 µM), for the others: top-dose activity change, negative = inhibition, hits mostly inhibitors | 300,000 compounds, 1.2% hits; calls by dose curve; tested in HEK293 cells; further: potency means the concentration at half of the fitted maximal effect; on the % scale 0 is the no-effect control and ±100 the full control effect; nearly all actives have a fitted effect of over 50% in size
MARV entry inh = Marburg virus entry inhibition; Marburg virus pseudotyped entry inhibition, cell reporter; Potency, µM (doses to about 37.8 µM), without a hit: top-dose activity change, negative = inhibition, most hits filed as inhibitors; 300,000 compounds, 1.8% hits; AID 540276; calls by dose curve; tested in HEK293 cells; further: potency means the concentration at half of the fitted maximal effect; on the % scale 0 is the no-effect control and ±100 the full control effect
HCV inh = blocks hepatitis C virus | Huh7.5.1 HCVcc-Cre infection, luciferase reporter, 44 h | Potency, µM (series often up to 41.8 µM), for inactives: at the top dose activity change, negative = inhibition, actives largely listed as inhibitors | 340,000 compounds, 3.4% hits | AID 651820; active means well fitted inhibition curve with a large enough effect; inconclusive means small, poorly fitted or top-dose-only effect, or another doubt; inactive means no such curve, though single readings can be large or run the other way; further: potency means the concentration at half of the fitted maximal effect; on the % scale 0 is the no-effect control and ±100 the full control effect
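Infectious HCV cell culture screen: compound-treated cells (1,000/well, pre-plated 4 h) are infected with HCVcc-Cre at roughly 0.5 moi and grown 44 h. Infection is quantified by luciferase signal after 15 min substrate incubation at room temperature.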
FMDV antiviral = antivirals against foot and mouth disease virus; FMDV antiviral cell-based qHTS; 410,000 compounds, 1.2% hits; Potency, µM (titrated, usually from 57.9 µM), for inactives: top-dose activity change, negative = inhibition, usual class: inhibitors; calls by dose curve; tested in HEK293T cells; further: read-out not given here; potency means the concentration at half of the fitted maximal effect; on the % scale 0 is the no-effect control and ±100 the full control effect; nearly all actives have a fitted effect of over 45% in size
An asterisk follows results filed as active; [ ] = remark or other dose.

What do the screens show for `O=C1N2c3ccccc3CCc3cccc(c32)C1(O)C(F)(F)F` (stereo unspecified)?
SARS PLpro yeast: -16.6%; HCMV inh: -60.7*; LASV entry inh: -20.2%; MARV entry inh: inconclusive; HCV inh: -21.6%; FMDV antiviral: inconclusive

Results for N#Cc1ccccc1NC(=O)C1SC(=Nc2ccccc2)C(C(=O)Nc2ccc(Cl)cc2)=C1N (stereo unspecified) ?
SARS PLpro yeast: 0.2%; HCMV inh: 25.3; LASV entry inh: inconclusive; MARV entry inh: -5.3%[46.1 µM]; HCV inh: 10µM*; FMDV antiviral: 0.0%

Results for O=c1cc(CN(Cc2ccccc2)Cc2ccccc2)c2ccccc2o1 ?
HCMV inh: -8.0; FMDV antiviral: -18.7%

How did C/C(=N\Nc1cc(C(F)(F)F)ccc1Cl)c1ccncc1 do in these assays?
SARS PLpro yeast: -4.7%; HCMV inh: -15.7; MARV entry inh: -1.5%[46.1 µM]; HCV inh: 12.6µM*; FMDV antiviral: -22.1%

How did O=C(/C=C/c1cccc(Oc2ccccc2)c1)N1CCOCC1 do in these assays?
SARS PLpro yeast: -0.4%; HCMV inh: -12.1; HCV inh: -1.6%; FMDV antiviral: 76.2%

What do the screens show for `COc1ccc(OC)c(CNC(=O)c2ccccc2NC(=O)c2nsc3ccccc23)c1`?
HCMV inh: 23.5; LASV entry inh: 1.4%[46.1 µM]; FMDV antiviral: -23.1%

What do the screens show for `COc1ccccc1N(C)c1cc2c(c3c1ccn3C)C1CCC2C1` (stereo unspecified)?
HCMV inh: -88.7*; MARV entry inh: inconclusive; FMDV antiviral: -10.1%

What do the screens show for `CCCCN(CC)CCNC(=O)CCn1cnc2onc(-c3ccc(F)cc3)c2c1=O`?
HCMV inh: -35.8; LASV entry inh: 10.7%[46.1 µM]; FMDV antiviral: -16.1%

How did CN(C)S(=O)(=O)N1CCC(Oc2ccc(C(=O)NC3Cc4ccccc4C3)cc2)CC1 do in these assays?
SARS PLpro yeast: 7.2%; HCMV inh: -81.5*; HCV inh: 3.55µM*; FMDV antiviral: inconclusive

How did Fc1ccc(Nc2nc(Nc3ccc(F)cc3)nc(N3CCOCC3)n2)cc1 do in these assays?
HCMV inh: -10.5; LASV entry inh: 25.0%[46.1 µM]; MARV entry inh: inconclusive; FMDV antiviral: inconclusive

Results for CC(C)COc1cccc(-c2cc(C(=O)N/N=C/c3ccncc3)c3ccccc3n2)c1 ?
SARS PLpro yeast: -0.8%; HCMV inh: inconclusive; LASV entry inh: inconclusive; MARV entry inh: 2.82µM*; HCV inh: inconclusive; FMDV antiviral: 12.3%

What do the screens show for `CCCNC(=O)C1(C)CCCN(CC(=O)c2ccc3c(c2)OCCO3)C1` (stereo unspecified)?
HCMV inh: -29.9; FMDV antiviral: 5.6%

Results for O=C(Nc1ccccc1N1CCCC1)c1cccc(-c2cc3ccccc3oc2=O)c1 ?
SARS PLpro yeast: -19.9%; HCMV inh: 41.0; LASV entry inh: -2.2%; MARV entry inh: -13.1%; HCV inh: inconclusive; FMDV antiviral: -8.6%

Results for COc1cc(/C=C(\C#N)c2nc3ccccc3[nH]2)ccc1Oc1ccc([N+](=O)[O-])cn1 ?
SARS PLpro yeast: 1.2%; HCMV inh: 2.7; LASV entry inh: -6.1%; MARV entry inh: inconclusive; HCV inh: 0.891µM*; FMDV antiviral: 13.5%

What do the screens show for `CCOc1ccc(-n2c(C)cc(C(=O)CCl)c2C)cc1`?
SARS PLpro yeast: -7.2%; HCMV inh: -92.0*; LASV entry inh: 10µM*; MARV entry inh: inconclusive; HCV inh: inconclusive; FMDV antiviral: 28.2µM*

What do the screens show for `CCOc1ccccc1CNC(=O)c1cnc2sc(N3CCOCC3)nn2c1=O`?
HCMV inh: inconclusive; LASV entry inh: 18.1%[46.1 µM]; FMDV antiviral: -12.9%

How did OC(CNc1ccnc2cc(Cl)ccc12)CNC1CCCCC1 (stereo unspecified) do in these assays?
HCMV inh: -77.7*; LASV entry inh: inconclusive; MARV entry inh: inconclusive; HCV inh: inconclusive; FMDV antiviral: -15.8%

What do the screens show for `COc1ccc(C(=O)N/C(=C\c2cn(C)c3ccccc23)C(=O)NCCCN2CCOCC2)cc1OC`?
SARS PLpro yeast: -3.7%; HCMV inh: -0.1; LASV entry inh: 4.0%[46.1 µM]; MARV entry inh: 11.2%[46.1 µM]; HCV inh: 22.6%; FMDV antiviral: 5.2%

How did c1ccc(-c2ccc([C@H](c3ccccc3)n3ccnc3)cc2)cc1 do in these assays?
MARV entry inh: -55.7%

How did Cn1c2c(c(=O)[nH]c1=O)C(c1ccc(O)cc1)C1=C(N2)c2ccccc2C1=O (stereo unspecified) do in these assays?
SARS PLpro yeast: 0.6%; HCMV inh: -99.0*; LASV entry inh: inconclusive; MARV entry inh: inconclusive; HCV inh: inconclusive; FMDV antiviral: inconclusive

How did COc1ccc(NC(=O)c2cnc3sc(N4CCOCC4)nn3c2=O)c(OC)c1 do in these assays?
HCMV inh: 15.1; LASV entry inh: 8.4%[46.1 µM]; FMDV antiviral: -19.6%

How did O=C(O)c1ccc(CNCc2ccccc2Cl)s1 do in these assays?
HCMV inh: -13.1; LASV entry inh: inconclusive; MARV entry inh: 2.2%[46.1 µM]; FMDV antiviral: 23.6%

What do the screens show for `O=S(=O)(Nc1nc(SCc2ccc(Cl)cc2)n[nH]1)c1ccccc1`?
SARS PLpro yeast: -0.7%; HCMV inh: 30.7; HCV inh: -27.4%; FMDV antiviral: -29.2%

How did CN1CCN(C(=O)c2ccc3c(c2)N(Cc2cccc(Cl)c2)C(=O)c2ccccc2S3(=O)=O)CC1 do in these assays?
SARS PLpro yeast: 5.3%; HCMV inh: inconclusive; LASV entry inh: inconclusive; HCV inh: -20.3%; FMDV antiviral: -1.8%

Results for Nc1ccc2nc(-c3ccc(O)cc3)sc2c1 ?
HCMV inh: 62.1; LASV entry inh: inconclusive; FMDV antiviral: inconclusive

How did COC(=O)C1=C(C)N(c2cccc(C)c2)C(=O)/C1=C\c1cccs1 do in these assays?
SARS PLpro yeast: -2.3%; HCMV inh: -99.3*; LASV entry inh: -3.2%; MARV entry inh: 2.82µM*; HCV inh: inconclusive; FMDV antiviral: 0.0%

Results for CC(=O)Nc1nc(-c2cccs2)cs1 ?
SARS PLpro yeast: 1.0%; HCMV inh: 38.3; LASV entry inh: -19.2%; MARV entry inh: 27.7%; HCV inh: -4.7%; FMDV antiviral: 41.8%

Results for CCOC(=O)c1c(NC(=O)CSC2=NN3CCCC(=O)N=C3S2)sc2c1CCCCC2 ?
SARS PLpro yeast: 1.0%; HCMV inh: 63.2; LASV entry inh: 19.0%; MARV entry inh: 1.5%; HCV inh: 8.91µM*; FMDV antiviral: -45.1%

How did COC(=O)[C@H](C=C[C@H](C)Cc1cc(Br)cc(OCc2ccccc2)c1OC)OCc1ccccc1 do in these assays?
MARV entry inh: -15.1%[14.2 µM]
